According to PubChem BioAssay (Tox21):
Records with an inconclusive call do not appear. Unmarked numbers belong to inactive results. Activity calls are given as the source filed them. Calls come from the whole dose curve; as a rule, active = well fitted cell-killing curve with a large enough effect in the repeat runs; inconclusive = weak or mixed curves, or effect the other way; inactive = no such curve, though single readings can be large or run the other way.

Test: qHTS assay to identify small molecule antagonists of the glucocorticoid receptor (GR) signaling pathway - cell viability counter screen (AID 720693); note: nearly all actives have a fitted effect of over 55% in size
Conditions: GR-bla HeLa viability, CellTiter-Glo luminescence, 18 h, with 5 nM dexamethasone present; series mostly up to 58.5 µM; viability change, negative = cytotoxic: at the top concentration
Excerpt: National Center for Advancing Translational Sciences [NCATS]
NIH Chemical Genomics Center [NCGC]
U.S. Environmental Protection Agency [EPA]
National Institutes of Environmental Health Sciences [NIEHS]
National Toxicology Program [NTP]
U.S. Food and Drug Administration [FDA]
The Glucocorticoid receptor (GR) is one of the members of the nuclear receptor family of ligand-dependent transcription factors. GR plays a critical role in carbohydrate, protein and lipid metabolisms and programmed cell death. CellSensor GR-bla HeLa cell line (Invitrogen) contains a beta-lactamase reporter gene under the control of the glucocorticoid response element stably integrated into HeLa cells, a cervical cancer cell line that expresses glucocorticoid receptor. The activation of the reporter gene under culture conditions can be detected by fluorescence intensity. This cell line has been used to screen the Tox21 10K compound library and to identify the compounds that inhibit the GR signaling. The cytotoxicity of the Tox21 compound library against the GR-bla HeLa cell line was tested in parallel by measuring the cell viability using CellTiter-Glo assay in the same wells.
Tox21 Assay Protocol Summary:
The GR-bla HeLa cells were dispensed at 1500 cells/5 ul/well in 1536-well black wall/clear bottom plates using a Multidrop Combi (ThermoFisher Scientific, Waltham, MA) dispenser. After the assay plates were incubated at a 37 C/5% CO2 incubator for 4 hours, 23 nL of compounds dissolved in DMSO, positive controls or DMSO only was transferred to the assay plate by a pintool station (Kalypsys, San Diego, CA), followed by addition of 1 uL of dexamethasone (5 nM, final concentration in the well). The plates were incubated at 37 C for 18 hours. After 1 uL of LiveBLAzerTM B/G FRET substrate was added using a Flying Reagent Dispenser (Aurora Discovery, San Diego, CA), the plates were incubated at room temperature (RT) for 2 hours, and fluorescence intensity was measured by an Envision plate reader (PerkinElmer, Shelton, CT). After measurement of bla assay, 3 ul CellTiter-Glo (Promega, Madison, WI) was added to measure the cytotoxicity and the plates were then incubated at RT for 30 min. The luminescence was measured using a ViewLux (Perkin Elmer) plate reader.
% is set by controls: 0 for no effect and ±100 for the full control effect; potency is the fitted concentration of half-maximal effect.

SMILES | viability change, negative = cytotoxic | Potency
COc1ccc2c(c1)C13CCCC[C@@H]1C(C2)N(C)CC3 (stereo not given in full) | 0.623% | –
CCCCCc1cc(O)c2c(c1)OC(C)(C)c1ccc(C)cc1-2 | – | 13.4 µM (active)
O=S(=O)(O)c1cc(O)ccc1O | – | inactive
C[C@]12CC[C@@H]3c4ccc(OC(=O)N(CCCl)CCCl)cc4CC[C@H]3[C@@H]1CC[C@@H]2OP(=O)(O)O | -2.8% | –
C[C@@H](Cc1ccccc1)N(C)C | 14.1% | –
O=c1[nH]cc(N(CCCl)CCCl)c(=O)[nH]1 | 4.46% | –
O=C(O)/C=C/C(=O)O | – | inactive
CC1(C)S[C@@H]2[C@H](N)C(=O)N2[C@H]1C(=O)O | -0.257% [at 27 µM] | –
CC(C)NC(C)Cc1ccc(I)cc1 (stereo not given) | 7.24% | –
C[C@]12CC[C@H]3[C@@H](CCC4=CC(=O)CC[C@@]43C)[C@@H]1CC[C@H]2O | -13.3% | –
CN1C(=O)CC(=O)N(c2ccccc2)c2cc(Cl)ccc21 | 8.03% | –
CC(=O)OC1CN2CCC1CC2 (stereo not given) | 3.23% | –
CN=C1CN(O)C(c2ccccc2)=c2cc(Cl)ccc2=N1 | – | inactive
Cc1cc(C)cc(C(=O)OC2C[C@H]3CC[C@@H](C2)N3C)c1 (stereo not given in full) | -9.44% | –
CN1CSC(=S)N(C)C1 | – | inactive
CC(C)=CCN1CC[C@]2(C)c3cc(O)ccc3C[C@H]1[C@H]2C | -8.14% | –
CCC(=O)O[C@]1(c2ccccc2)CCN(C)C[C@H]1C | -13.7% | –
NCC[C@H](O)C(=O)N[C@@H]1C[C@H](N)[C@@H](O[C@H]2O[C@H](CN)[C@@H](O)[C@H](O)[C@H]2N)[C@H](O[C@@H]2O[C@H](CO)[C@@H](O)[C@H]2O)[C@H]1O | -10.4% [at 27 µM] | –
S=C(S)N1CCNCC1 | -5.02% | –
C[C@]12CC[C@H]3[C@@H](CCC4=C(Cl)C(=O)CC[C@@]43C)[C@@H]1CC[C@@H]2O | -29.3% | –

SMILES | viability change, negative = cytotoxic | Potency
Clc1ccc2c(c1)C(c1ccccc1)=NCc1nncn1-2 | 10.7% | –
CCC1(c2ccccc2)C(=O)NC(=O)N(C(=O)c2ccccc2)C1=O (stereo not given) | 2.79% | –
CNC(C)C(O)c1ccc(O)cc1 (stereo not given) | – | inactive
C/C(=C\c1csc(C)n1)[C@@H]1C[C@@H]2O[C@]2(C)CCC[C@H](C)[C@H](O)[C@@H](C)C(=O)C(C)(C)[C@@H](O)CC(=O)O1 | -18.5% | –
CNC(=O)Oc1ccccc1C(=O)Nc1ccccc1 | 5.85% | –
CCNCC(O)c1cccc(O)c1 (stereo not given) | -1.82% [at 27 µM] | –
C=CCC1([C@@H](C)CCC)C(=O)NC(=O)NC1=O | -2.04% | –
C1CN(P2(N3CC3)=NP(N3CC3)(N3CC3)=NP(N3CC3)(N3CC3)=N2)CCO1 (stereo not given) | -14.9% | –
CC(C)C[C@H]1C(=O)N2CCC[C@H]2[C@]2(O)O[C@](NC(=O)[C@@H]3C[C@@H]4c5cccc6[nH]cc(c56)C[C@H]4N(C)C3)(C(C)C)C(=O)N12 | 5.38% | –
CCC(N)Cc1c[nH]c2ccccc12 (stereo not given) | – | inactive
CCCCCc1cc(O)c2c(c1)OC(C)(C)[C@@H]1CCC(C)=C[C@@H]21 | – | 23.9 µM (active)
O=C1C[C@@H]2OCC=C3CN4CC[C@]56c7ccccc7N1[C@H]5[C@H]2[C@H]3C[C@H]46 (tested in a mixture with another compound) | – | inactive
COc1ccc2c3c1O[C@H]1[C@@H](O)C=C[C@H]4[C@@H](C2)NCC[C@@]341 | 10.3% [at 78.9 µM] | –
C=C[C@H]1CN2CC[C@H]1C[C@H]2[C@H](OC(=O)OCC)c1ccnc2ccc(OC)cc12 | -0.673% | –
C[N+]1([O-])[C@@H]2CC[C@H]1CC(OC(=O)C(CO)c1ccccc1)C2 (stereo not given in full) | – | inactive
C[C@@H]([C@H](O)c1ccccc1)N(C)C | -0.0926% | –
CC(=O)O[C@H]1C[C@H](O[C@H]2[C@@H](O)C[C@H](O[C@H]3[C@@H](O)C[C@H](OC4CC[C@@]5(C)[C@H](CC[C@@H]6[C@@H]5CC[C@]5(C)[C@@H](C7=CC(=O)OC7)CC[C@]65O)C4)O[C@@H]3C)O[C@@H]2C)O[C@H](C)[C@H]1O[C@@H]1O[C@H](CO)[C@@H](O)[C@H](O)[C@H]1O (stereo not given in full) | – | 0.756 µM (active)
CC(=O)OO | 10.1% | –
C[C@]12N[C@H](Cc3ccccc31)c1ccccc12 | – | inactive
Cc1cc(C(C)(C)c2ccc(O)c(C)c2)ccc1O | -4% | –
